Shown are actives, neighbours in structure and some others; about 2.4% of the full set was active somewhere.
TMEM16A inh: inhibitors of mouse TMEM16A calcium-activated chloride channel. 310,000 tested, 1.2% active. HEK293 TMEM16A/YFP iodide influx fluorescence, ionomycin. normalized B-score (activity score, 25-100; higher = stronger inhibition) at 10 µM. Q8BHY3;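 active = ratio plate-corrected score three or more library SD toward inhibition, starting fluorescence score within five deviations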;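 also: score derived from kinetic fluorescence span divided by baseline fluorescence per well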
CHT block: inhibits the human high affinity choline transporter; Q9GZV3; CHT-expressing cells, membrane potential dye, choline response; active compounds read low; B-score at 10 µM; 310,000 tested, 0.86% active;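 active = B-score over 3 SD under the library average, and starting fluorescence ratio not unusually high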;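 also: choline stimulus applied at its EC90 after an EC20 pre-addition; B-score computed on integrated fluorescence ratio after choline addition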
CHT PAM: allosterically activates the human high affinity choline transporter. Q9GZV3. CHT-expressing cells, membrane potential dye, choline EC20; active compounds read high; LV-AA mutant CHT in HEK293 cells. B-score at 10 µM. 310,000 tested, 0.49% active. AID 488977;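 active = initial fluorescence not abnormally high and integrated response B-score, plate-corrected, over 3 SD above library mean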
TMEM16A act: mouse TMEM16A channel activation, primary screen | AID 623877 | 340,000 tested, 0.3% active | HEK293 TMEM16A/YFP-H148Q/I152L, iodide quench fluorescence; active compounds read low | B-score at 10 µM;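 active = fluorescence-ratio B-score plate-corrected deviation score at least 3 library SD below zero, with starting fluorescence score within 5 deviations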;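 also: channel opened by trigger with iodide after compound preincubation; score built on the fluorescence ratio of max minus min over baseline; more negative score means more quench and so TMEM16A activation or potentiation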
Large screens that a line does not name were inactive.

COc1cc(/C=C(\C#N)c2nc3ccccc3s2)cc([N+](=O)[O-])c1O	TMEM16A act -16 (no result: TMEM16A inh, CHT block, CHT PAM)
CCOC(=O)C1(CCc2ccccc2)CCN(Cc2cccc3nccnc23)CC1	CHT block -12
N#CC1=C(N)NC(SCc2ccc(F)cc2)=C(C#N)C12CCCCC2	TMEM16A inh 100
Fc1ccc(-c2nc3ccccc3[nH]2)cc1	none
CC(C)(C)NC(=O)N1CCC(CO)(Cc2ccccc2Cl)CC1	TMEM16A act -6.9
Cn1c(=O)[nH]c(=O)c2c1nc(N1CCN(C(=O)c3ccco3)CC1)n2CCCSc1ncccn1	none (no result: TMEM16A inh, CHT block, CHT PAM)
Cc1noc(C)c1CSCC(=O)NCCN1C(=O)S/C(=C\c2ccccc2F)C1=O	none
CCOCCN1CCN(C2c3ccccc3CSc3ccccc32)CC1 (stereo not given)	none
COc1cc(OC)c(C(=O)Nc2ccncc2)cc1OC	none
COc1ccccc1NS(=O)(=O)c1cc(C(=O)NCCC(C)C)ccc1F	TMEM16A act -9.5
Cc1[nH]c2ccccc2c1C(=O)C(=O)N1CCN(c2cccc(Cl)c2)CC1	TMEM16A act -53
CN(C)c1ccc(P(=O)(OCc2ccccc2)C(O)c2ccncc2)cc1 (stereo not given)	TMEM16A inh 25
Cc1cccc(OCC(=O)Nc2ccc(C(=O)Nc3ccccc3C(=O)O)cc2)c1C	CHT block -5.6
CCC1CCCCN1S(=O)(=O)c1ccc(S(=O)(=O)N(Cc2cccs2)C2CC2)cc1 (stereo not given)	TMEM16A act -16.1
COCCN(C(=O)CNC(=O)c1ccco1)C(C(=O)NC1CCCC1)c1ccc(F)cc1 (stereo not given)	none
COc1ccc([C@@H]2[C@@H]3C(=O)N(C(C)(C)C)C(=O)[C@@H]3[C@]3(C)C(=O)N(c4ccc(C)cc4)C(=O)N23)cc1	none
N#CC(c1ccc(Cl)cc1)c1ccc2c(C(F)(F)F)cc(C(F)(F)F)nc2n1 (stereo not given)	TMEM16A inh 100
COC(=O)Cc1ccc(NC(=O)c2ccc(C(C)(C)C)cc2)cc1	TMEM16A inh 100
C/C=C1\COC(C(=O)NCc2ccncc2)(C(F)(F)F)C=C1C=C1CCCCC1 (stereo not given)	none
N#Cc1ccc(OCC(O)CN2CCN(c3ncc(C(F)(F)F)cc3Cl)CC2)cc1 (stereo not given)	TMEM16A inh 25
CCOc1cc(/C=C2\SC(=S)N(NS(=O)(=O)c3ccccc3)C2=O)ccc1O	none
Cc1cc(C(=O)CSc2nnc(-c3cccc(F)c3)n2N)c(C)n1Cc1ccc2c(c1)OCO2	TMEM16A inh 100
Cc1cc(NC(=O)c2ccc(C#N)cc2)n(-c2ccccn2)n1	TMEM16A act -30
CCCN(CCC)S(=O)(=O)c1ccc2c(c1)CCCN2C(C)=O	none
CCCCNc1ccc(C(CC(N)=O)NC(=O)c2ccccc2)cc1[N+](=O)[O-] (stereo not given)	none
O=[N+]([O-])c1ccc(CNc2cccc(Cl)c2)s1	none
Cc1nc(C(=O)N2CCc3c([nH]c4ccccc34)C2c2cc(F)ccc2F)cs1 (stereo not given)	none
COn1c2c(c3c4no[n+]([O-])c4ccc31)CCCC2	none
COc1ccc(CCC(=O)OCC(=O)c2c(N)n(CC(C)C)c(=O)n(C)c2=O)cc1	TMEM16A act -5.4
O=C(NCCc1ccc(Cl)cc1)c1ccc(CNc2c(N3CCOCC3)c(=O)c2=O)cc1	TMEM16A act -6.6
CS/C(=N\S(=O)(=O)c1cccs1)NC(=O)CSc1nc2ccccc2s1	TMEM16A inh 100
O=C1C=C(/C=C/C2C=CC=CC2)C[C@@H](c2ccc(Cl)cc2)C1 (stereo not given in full)	TMEM16A act -9.77 (no result: TMEM16A inh, CHT block, CHT PAM)
Cc1sc2ncn3ncnc3c2c1C	none
C=CCN1C=CC(=CC=C(C#N)C#N)C=C1	TMEM16A act -7.7
O=c1cc(C(F)(F)F)nc(SC/C=C/c2ccccc2)[nH]1	TMEM16A inh 100
CCC(=O)Nc1nnc(SCCOC)s1	TMEM16A inh 25
CCCCC(=O)NC(c1ccc([N+](=O)[O-])cc1)c1c(O)ccc2ccccc12 (stereo not given)	TMEM16A inh 100
CN(C(=O)c1ccc(C#N)cc1)c1nnc(-c2cnccn2)s1	TMEM16A act -5.2
Cc1ccccc1N/N=C/c1sc(=O)n(Cc2cccc(C(=O)O)c2)c1Cl	TMEM16A inh 25
Cc1ccc(S(=O)(=O)C2(C(=O)N3CCCC(C)C3)CC2)cc1 (stereo not given)	TMEM16A inh 25
O=C(CN(C(=O)c1csnn1)c1ccccc1C(F)(F)F)NCc1ccccc1	none
CCN(CC)c1ccc(NC(=S)NC(=O)c2cccs2)cc1	none
CCC(=O)N1CCN(c2ccc(Cl)cc2NC(=S)NC(=O)c2ccco2)CC1	none
Cc1ccc(C)c(NS(=O)(=O)c2csc(C(N)=O)c2)c1	none
O=C(CSc1nc2ccc([N+](=O)[O-])cc2[nH]1)NC1CCCCCC1	TMEM16A inh 100
CCC(C(=O)NC(C)(C)C)N(Cc1ccco1)C(=O)Cn1nnc(-c2ccc(F)cc2)n1 (stereo not given)	none
O=S(=O)(Nc1nc2ccccc2nc1Nc1ccc2c(c1)OCCO2)c1cccs1	TMEM16A inh 25, CHT block -7.7
Cc1ccc(S(=O)(=O)CC(O)COc2ccc(F)cc2Cl)c(C)c1 (stereo not given)	none
Oc1ccc(/C=N/NC(=S)NCCN2CCOCC2)c(O)c1	none
Cc1ccc2cc(C#N)c(N3CCCN(C(=O)C4CCCO4)CC3)nc2c1C (stereo not given)	CHT block -6.1
CCc1ccc(NC(=O)[C@H](Cc2ccccc2)NC(=O)C2CCN(C(=O)[C@@H](N)CC(C)C)CC2)cc1	none
COc1ccc(CNC(=S)N/N=C(/C)c2ccccc2)cc1	TMEM16A inh 25
CCOC(=O)C1(CCCc2ccccc2)CCN(C(=O)Cc2nonc2C)CC1	TMEM16A act -6.7
CCN(Cc1ccccc1)C(=O)c1cc(COc2c(F)cccc2F)on1	none
Fc1ccc(COc2cccc(CNCc3ccncc3)c2)cc1	TMEM16A inh 25
CCOCCCN(C)C1CCN(C(=O)c2oc3ccccc3c2NC(=O)c2ccc([N+](=O)[O-])cc2)CC1	none
O=C(c1ccc(Oc2ccc([N+](=O)[O-])cc2)cc1)N1CCCCCC1	TMEM16A inh 25
O=C(C[n+]1cc(-c2ccc(Cl)cc2)n2c1CCCCC2)c1ccccc1	none
O=C(CCN1C(=O)/C(=C/c2ccccc2)SC1=S)NCCCN1CCOCC1	none
COc1ccc(C)cc1Nc1n[n+](-c2ccccc2)c(-c2ccc(C(=O)O)cc2)s1	none
Cc1onc(-c2ccccc2)c1C(=O)NCc1ccco1	TMEM16A act -16
CCOc1ncccc1C(=O)N1CCN(S(=O)(=O)c2ccc(Br)cc2Cl)CC1	none
COc1ccc(N=C2SC(CC(=O)Nc3ccccc3)C(=O)N2Cc2ccccn2)cc1 (stereo not given)	TMEM16A act -5.75
O=S(=O)(Nc1cccnc1Cl)c1ccc(-c2ccccc2)cc1	none
Cc1cc(C(=O)NNC(=O)CN2C(=O)NC3(CCCCC3)C2=O)c(C)o1	none (no result: TMEM16A inh, CHT block, CHT PAM)
O=C(Nc1cccc2c1[nH]c1ccccc12)C(F)(F)F	TMEM16A inh 25
CC(C(=O)Nc1ccc2c(c1)OCCO2)N(C)Cc1c(F)cccc1Cl (stereo not given)	none
O=C(CCl)Nc1cc(SCC(O)CO)cc([N+](=O)[O-])c1 (stereo not given)	none (no result: TMEM16A inh, CHT block, CHT PAM)
CCN(C(=O)c1cc(S(=O)(=O)N2CCOCC2)cn1C)c1cccc(C)c1	TMEM16A inh 100

Screening data (PubChem BioAssay)
